Laboratory results taken from publication PMC4552634, “A New Set of Chemical Starting Points with Plasmodium falciparum Transmission-Blocking Potential for Antimalarial Drug Discovery” (PLoS ONE, 2015).
Where two headings read alike, the source gives them in different places. Out of some 13,000 compounds screened, about 3,200 (25%) showed an effect of 50% or more. Some of the results follow.

System: P. falciparum stage V gametocytes
Set-up: BacTiter-Glo ATP luminescence viability of purified stage V gametocytes in 384-well plates, per cent inhibition versus DMSO
Conditions: 48 h, 5 µM, inhibitor

Row | Compound | % Inhibition [%] | % Inhibition (% Inhibition) [%]
1 | COc1cc2nc(NC3CCN(Cc4ccccc4)CC3)nc(N)c2cc1OC [TCMDC-131886] | 84.09 | –
2 | O=C(/C=C/c1ccc(Cl)c(Cl)c1)NC1CCC(N2CCC(c3c[nH]c4ccccc34)CC2)CC1 (stereo not drawn) [TCMDC-139778] | -27.83 | –
3 | CN(C)CCNC(=O)N1CCCN(c2ncnc3cc(-c4ccccc4)sc23)CC1 [TCMDC-134389] | -9.14 | –
4 | CCC(=O)Nc1ccc(Nc2nc(C)cc(N3CCCC3)n2)cc1 [TCMDC-124971] | -15.13 | –
5 | NS(=O)(=O)c1cccc(Nc2nccc(-c3cnn4ncccc34)n2)c1 [TCMDC-138919] | -22.3 | –
6 | CNC(=O)c1cc(S(=O)(=O)N2CCN(c3ccccn3)CC2)c(C)s1 [TCMDC-124846] | 34.83 | –
7 | COc1ccc2ncc(Cl)c([C@H](O)CN3CCC(NCc4cc5c(cn4)OCCO5)CC3)c2c1 [TCMDC-135469] | 53.55 | –
8 | CCC(=O)Nc1cc(=O)[nH]c2nc(-c3ccc(Cl)cc3)nn12 [TCMDC-125473] | -75.71 | –
9 | O=S(=O)(c1ccccc1)C1CC1 [TCMDC-132010] | 2.082 | –
10 | Cc1cc(N[C@@H](CC(C)C)C(=O)NCCOc2ccccc2)nc(Nc2ccccc2)n1 [TCMDC-134741] | -17.47 | –
11 | COc1cc(/C=C/C(=O)NC2CCC(CN3CCC(c4c[nH]c5ccccc45)CC3)CC2)ccc1O (stereo not drawn) [TCMDC-139766] | – | -65.69
12 | CC(C)N1CCN(C(=O)c2ccc(CNCCCN3CCN(c4cccc(Cl)c4Cl)CC3)o2)CC1 [TCMDC-136521] | -13.79 | –
13 | Cc1[nH]c2ccccc2c1C1=CCN(CCCCCC23CCCc4cccc(c42)NC3=O)CC1 (stereo not drawn) [TCMDC-140463] | -65.61 | –
14 | COc1cc(CCNC(=N)/C=C/c2ccc(Cl)cc2)ccc1Cl [TCMDC-137457] | 106.7 | –
15 | NC(=O)c1cccc(CN2Cc3ccccc3OC3(CCN(Cc4c[nH]c5cnccc45)CC3)C2)c1 [TCMDC-133382] | -16.29 | –
16 | C[C@H](Cc1ccc(OCCCCCCOc2ccccc2)cc1)NC[C@H](O)c1cccc(Cl)c1 [TCMDC-131552] | 11.17 | –
17 | COc1cc(NC(=O)CCCCCCCN2CCN(C)CC2)c2ncccc2c1 [TCMDC-138214] | -6.593 | –
18 | CCOc1ccc(-c2nonc2NC(=O)c2ccccc2Cl)cc1OCC [TCMDC-125205] | 48.31 | –
19 | O=C(c1cc(-c2cccs2)[nH]n1)N1CCN(S(=O)(=O)c2ccc(Br)cc2)CC1 [TCMDC-124703] | 15.64 | –
20 | CC(C)(C)c1ccc(NC(=O)c2cccc(CN3CCCN(Cc4ccsc4)CC3)c2)cc1 [TCMDC-135992] | -46.34 | –
21 | C=CCc1cc(Br)ccc1OCCCON1C(N)=NC(N)=NC1(C)C [TCMDC-131341] | 13.45 | –
22 | CCCCOC(=O)C1=C(C)NC2=C(C(=O)CC(c3ccc(OC)c(OC)c3)C2)C1c1ccc(O)cc1 (stereo not drawn) [TCMDC-125635] | 28.36 | –
23 | O=C(/C=C/c1ccc(Cl)c(Cl)c1)NCCCCCN1CCCC(CCCNC(=O)Nc2ccc(C(F)(F)F)cc2)C1 (stereo not drawn) [TCMDC-139517] | 56.6 | –

Row | Compound | % Inhibition [%] | % Inhibition (% Inhibition) [%]
24 | CCc1ccc(O)c(-c2cc(C(=O)Nc3cccnc3)[nH]n2)c1 [TCMDC-125321] | -26.21 | –
25 | CN(CC(=O)Nc1cc(C(F)(F)F)ccc1-n1cncn1)Cc1ccc2ccccc2c1 [TCMDC-125257] | -1.841 | –
26 | Cc1ccccc1C(=O)Nc1cccc(-c2nc3ncccn3c2C)c1 [TCMDC-125138] | 25.46 | –
27 | O=C(Nc1ccc(S(=O)(=O)N2CCCC2)cc1)c1cc(-c2cccnc2)nc2ccc(Cl)cc12 [TCMDC-124359] | -22.21 | –
28 | O=C(Nc1ccc(-c2csc(-c3nc4ccccc4[nH]3)c2)cc1)Nc1ccc(Cl)c(Cl)c1 [TCMDC-133271] | -42.33 | –
29 | COc1cc(/C=C/C(=O)NC2CCC(CN3CCC(c4c[nH]c5ccccc45)CC3)CC2)ccc1O (stereo not drawn) [TCMDC-139756] | – | -29.87
30 | Clc1ccccc1/C=C/c1cncnc1Nc1ccc2nc(Cc3ccccc3)[nH]c2c1 [TCMDC-138659] | 0.669 | –
31 | Cc1cc(C)cc(-n2c(C)cc(/C=C3\SC(=Nc4ccc(Cl)cc4)NC3=O)c2C)c1 [TCMDC-124103] | 64.96 | –
32 | COc1ccc(CNCc2ccc(-c3ccc(-c4nc5cc(C(F)(F)F)ccc5[nH]4)cc3)cc2)cc1.O=C(O)C(F)(F)F [TCMDC-132724] | -6.92 | –
33 | O=C(/C=C/c1cccc2ccccc12)NC1CCC(CN2CCC(c3c[nH]c4ccccc34)CC2)CC1 (stereo not drawn) [TCMDC-139721] | – | -23.68
34 | CC(C)CCCC(C)(C)NC[C@@H](O)[C@H](Cc1ccccc1)NC(=O)c1cccc(OCC2CC2)c1 [TCMDC-136556] | 100.1 | –
35 | CCC[C@@H](/C=N/N(C)C(=O)OC(C)(C)C)NC(=O)[C@H](CC(C)C)NC(=O)c1cc2cccc(OC)c2o1 [TCMDC-136059] | -6.333 | –
36 | Cc1cc(N[C@@H](CC(C)C)C(=O)Nc2ccccc2)nc(Nc2ccccc2)n1 [TCMDC-134743] | -20.12 | –
37 | COc1ccc(O)c(Cc2cnc3nc(N)nc(N)c3c2C)c1 [TCMDC-137998] | -28.9 | –
38 | CC1(C)N=C(N)N=C(N)N1OCCCc1cccc(C(F)(F)F)c1 [TCMDC-131651] | -2.569 | –
39 | Cn1cncc1CCN(Cc1ccc(-c2ccc(C(F)(F)F)cc2)cc1)C(=O)Cn1c(CCc2cccc(F)c2F)cc(=O)c2cccnc21 [TCMDC-141455] | 99.09 | –
40 | CCOc1ccc(-n2nc3c(Cl)nnc(-c4ccccc4)c3c2-c2ccccc2)cc1 [TCMDC-123899] | -2.574 | –
41 | O=C(/C=C/c1ccc(Cl)c(Cl)c1)NCc1ccc(CN2CCC(c3c[nH]c4ccccc34)CC2)cc1 [TCMDC-139405] | -66.38 | –
42 | CCCCNC[C@@H](O)[C@H](Cc1ccccc1)NC(=O)c1cc(NCC)cc(N2CCCCS2(=O)=O)c1 [TCMDC-135177] | 4.465 | –
43 | CS(=O)(=O)NCCCNCc1ccc(-c2cccc(-c3nc4ccc(F)cc4[nH]3)c2)cc1 [TCMDC-133077] | 6.508 | –
44 | COc1ccc2nccc([C@@H](O)CN3CCC(NC(=O)C(c4cc5ccccc5o4)N4CCN(Cc5ccccc5)CC4)CC3)c2c1 (stereo partly drawn) [TCMDC-140988] | 30.33 | –
45 | COc1ccc(C=CC(=O)NC2CCC(CN3CCC(c4c[nH]c5ccccc45)CC3)CC2)cc1 (stereo not drawn) [TCMDC-139933] | – | 46.2
46 | O=C(/C=C/c1cccc2ccccc12)NC1CCC(CN2CCC(c3c[nH]c4ccccc34)CC2)CC1 (stereo not drawn) [TCMDC-139706] | – | -11.81

Row | Compound | % Inhibition [%] | % Inhibition (% Inhibition) [%]
47 | CN1CCC(c2c[nH]c3ccc(NC(=O)Nc4ccc(-c5ccncc5)cc4Cl)cc23)CC1 [TCMDC-139180] | -1.977 | –
48 | COc1cccc(/C=C/C(=O)NC2CCC(CN3CCC(c4c[nH]c5ccccc45)CC3)CC2)c1 (stereo not drawn) [TCMDC-139718] | – | 98.17
49 | Cc1c(-c2ccc(C(=O)NC3CC(C)(C)NC(C)(C)C3)cc2)[nH]c2cc(Cl)c(Cl)cc12 [TCMDC-140975] | 52.66 | –
50 | O=C(NC1CCC(CN2CCC(c3c[nH]c4ccccc34)CC2)CC1)c1cc(-c2ccccc2Cl)n(-c2cccc(Cl)c2)n1 (stereo not drawn) [TCMDC-140354] | -13.83 | –
51 | COC(=O)c1c(NC(=O)c2cccc(C(F)(F)F)c2)sc2c1CCN(Cc1ccccc1)C2 [TCMDC-125828] | -72.37 | –
52 | Clc1ccc2c(NCCc3ccccn3)ccnc2c1 [TCMDC-123461] | 8.42 | –
53 | Clc1ccc(Sc2cncnc2N2CCOCC2)cc1 [TCMDC-137279] | 19.11 | –
54 | COc1ccc(OC)c(C(O)C(C)NCc2cc(Cl)ccc2O)c1 (stereo not drawn) [TCMDC-137921] | 36.34 | –
55 | N#Cc1cc(C(=O)c2cc(Cl)ccc2O)cn(-c2cccc(C(F)(F)F)c2)c1=O [TCMDC-124543] | 16.34 | –
56 | NC(N)=Nc1cccc(NC(=O)Nc2cccc(N=C(N)N)c2)c1 [TCMDC-137209] | -4.06 | –
57 | CC(Oc1cccc(Cl)c1)C(=O)N1CCc2ccccc21 (stereo not drawn) [TCMDC-123685] | -22.19 | –
58 | CCn1cc(-c2cc(C(=O)Nc3ccc(OC)cc3C)c3ccccc3n2)c(C)n1 [TCMDC-124457] | 71.47 | –
59 | COc1cccc(/C=C/C(=O)NC2CCC(CN3CCC(c4c[nH]c5ccccc45)CC3)CC2)c1 (stereo not drawn) [TCMDC-139703] | – | 100.1
60 | CNCCNCc1ccc(-c2ccc(-c3nc4c(C)cccc4[nH]3)cc2)cc1 [TCMDC-132837] | 80.14 | –
61 | O=S(=O)(NC1CCN(c2ccnc3cc(Cl)ccc23)C1)c1cccs1 (stereo not drawn) [TCMDC-133398] | 1.762 | –
62 | Cc1cccc2[nH]c(-c3ccc(-c4cccc(NC(=O)Nc5cccc(C#N)c5)c4)cc3)nc12 [TCMDC-133198] | 83.69 | –
63 | O=C(Nc1cc(Oc2ccc(O)cc2)cc([N+](=O)[O-])c1)c1cc(-c2ccc(F)cc2)no1 [TCMDC-125444] | -44.25 | –
64 | Nc1c2c(nc3cc(NC(=O)c4ccc([N+](=O)[O-])cc4)ccc13)CCCC2 [TCMDC-138975] | 103.7 | –
65 | N#Cc1cccc(NC(=O)C2=C(CCc3ccc4c(c3)OCO4)NC(=O)NC2c2cccc(C#N)c2)c1 (stereo not drawn) [TCMDC-136054] | 65.54 | –
66 | Cn1c(Nc2cc(C(C)(C)C)on2)nc2cc(Nc3ccnc(Nc4cccc(S(=O)(=O)N5CCOCC5)c4)n3)ccc21 [TCMDC-134098] | 97.72 | –
67 | COc1ccc(C=CC(=O)NC2CCC(CN3CCC(c4c[nH]c5ccccc45)CC3)CC2)cc1 (stereo not drawn) [TCMDC-139949] | – | 103.1
68 | CCCCc1nc2nc(N)nc(N)c2cc1CCC [TCMDC-137499] | 32.62 | –
69 | CC(=O)C1(c2ccccc2)CCN(CCC2(c3ccc(Cl)c(Cl)c3)CN(C(=O)C3CCCCC3)CCO2)CC1 (stereo not drawn) [TCMDC-135326] | -73.48 | –
